Assay outcomes: PubChem, National Center for Advancing Translational Sciences (NCATS)
The list is not random: actives were taken first. Their share in the collection is about 19%.
HepG2 tox: qHTS for Inhibitors of TGF-b: Cytotox Counterscreen | HepG2 CAGA-GFP viability, ATP luminescence, 18 h | Potency, µM (titrated, usually from 46.1 µM), usual class: cytotoxic | 410,000 compounds, 0.76% hits
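HepG2 CAGA-GFP cells (1000/well, DMEM with 1% FBS) received compound, then TGF-beta at 500 pg/mL final, and were incubated 18 hours at 37 degrees C. Viability was read by CellTiter-Glo luminescence. Media-only wells were set as complete cell-killing and DMSO as no toxicity.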
TDP1 cell noCPT: qHTS for Inhibitors of human tyrosyl-DNA phosphodiesterase 1 (TDP1): qHTS in cells in absence of CPT. DT40 Tdp1-/- hTDP1 cells, no CPT, ATP luminescence, 48 h. 420,000 compounds, 15% hits. Potency, µM (titrated, usually from 46.2 µM), hits mostly inhibitors. AID 686978, 2013; note: nearly all actives have a fitted effect of over 55% in size
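Chicken DT40 Tdp1-/- cells stably complemented with human TDP1 were seeded at 400 cells/well with DMSO in place of 20 nM camptothecin. After compound pinning, cells grew at least 48 hr at 37 °C; viability read by CellTiter-Glo luminescence.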
S-ASM inh: Inhibitors of Secretory Acid Sphingomyelinase (S-ASM): qHTS. AID 504937, 2011. Sphingomyelin phosphodiesterase (Homo sapiens), P17405. 340,000 compounds, 0.006% hits. Potency, µM (doses to about 57.5 µM), usual class: inhibitors. placental ASM, HMU-PC fluorogenic substrate, 60 min
Target sequence (P17405 47-631 limits assumed): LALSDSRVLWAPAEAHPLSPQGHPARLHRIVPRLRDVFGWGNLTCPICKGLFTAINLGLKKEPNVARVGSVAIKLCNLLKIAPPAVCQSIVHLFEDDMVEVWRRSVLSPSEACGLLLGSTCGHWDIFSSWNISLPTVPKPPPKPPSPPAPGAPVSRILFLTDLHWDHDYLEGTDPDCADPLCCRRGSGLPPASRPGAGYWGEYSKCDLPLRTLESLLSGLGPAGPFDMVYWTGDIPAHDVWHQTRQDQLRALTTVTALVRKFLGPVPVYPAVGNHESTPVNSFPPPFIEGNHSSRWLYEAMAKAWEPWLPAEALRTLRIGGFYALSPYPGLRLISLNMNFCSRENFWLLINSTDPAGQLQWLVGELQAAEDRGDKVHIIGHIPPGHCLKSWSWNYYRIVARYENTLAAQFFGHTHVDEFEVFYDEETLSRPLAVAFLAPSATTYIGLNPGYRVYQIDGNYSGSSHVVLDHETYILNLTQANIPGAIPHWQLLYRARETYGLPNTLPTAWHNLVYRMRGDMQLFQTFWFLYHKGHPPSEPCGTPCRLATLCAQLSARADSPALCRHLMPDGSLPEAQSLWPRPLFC
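Human placenta-derived ASM preincubated with compound 10 min at room temperature, then reacted with 9 uM (final) fluorogenic HMU-PC substrate for 60 min at 37 C. Stop solution raises pH to 10; fluorescence read at Ex 386/Em 447 nm.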
IL-1B inflam inh: qHTS for Inhibitors of Inflammasome Signaling: IL-1-beta AlphaLISA Primary Screen; THP-1 LPS/ATP IL-1B secretion, AlphaLISA, 16 h; hits give low values; AID 743279, 2014; activity change, % at 57.5 µM; 360,000 compounds, 4.7% hits; in the data active = activity change below about -50%; inconclusive = mostly about -30% to -49%
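Secreted IL-1B measured by AlphaLISA bead assay after 16 h compound exposure of THP-1 cells; compounds (final up to 57.5 uM) added 1 h before LPS (250 ng/mL) and ATP (1.25 mM) stimulation; lower signal means less secretion.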
TGFb inhibitor: qHTS for Inhibitors of TGF-b | HepG2 CAGA-GFP TGF-b/SMAD3 reporter, GFP fluorescence, 18 h; TGF-beta stimulated, 500 pg/mL final | Potency, µM (highest dose often 46.1 µM), usual class: inhibitors | 410,000 compounds, 1.2% hits; note: nearly all actives have a fitted effect of over 65% in size
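Inhibition of TGF-beta-driven CAGA-GFP reporter expression in HEPG2 cells is measured by cellular GFP fluorescence after 18 h stimulation with 500 pg/mL recombinant TGF-beta in 1% FBS medium at 37 degrees C.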
DT40 TDP1 CPT: qHTS for Inhibitors of human tyrosyl-DNA phosphodiesterase 1 (TDP1): qHTS in cells in presence of CPT; chicken DT40 Tdp1-/-;hTDP1 cells + 20 nM CPT, ATP luminescence, 48 h; Potency, µM (titrated, usually from 46.2 µM), most hits filed as inhibitors; 420,000 compounds, 12% hits; note: nearly all actives have a fitted effect of over 55% in size
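Cell growth measured by CellTiter-Glo luminescence after a minimum 48 h, 37 C compound exposure with 20 nM CPT in Tdp1-knockout DT40 cells stably expressing hTDP1, seeded 400/well; qHTS titration format.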
Numbers stand for hits. Unless noted, calls come from the whole dose curve; as a rule, active = well fitted curve in the direction sought with a large enough effect; inconclusive = small, poorly fitted or top-dose-only effect, or another doubt; inactive = no such curve, though single readings can be large; an effect the other way counts as inactive or inconclusive.

COc1ccc(-c2nnc(SCC(=O)Nc3c(C)cccc3C)nc2-c2ccc(OC)cc2)cc1 was read as HepG2 tox inactive, TDP1 cell noCPT 1.8µM, TGFb inhibitor inactive and DT40 TDP1 CPT inconclusive.
Screening O=C(O)C1OC1(c1ccccc1Cl)c1ccccc1Cl (stereo not drawn) returned HepG2 tox inactive, TDP1 cell noCPT inactive, S-ASM inh inactive, IL-1B inflam inh inactive, TGFb inhibitor inconclusive and DT40 TDP1 CPT inactive.
COc1ccc(N(C)C(=O)c2oc(=O)c3ccccc3c2-c2ccc(C)cc2)c(OC)c1 was read as HepG2 tox inactive, TDP1 cell noCPT 16µM, S-ASM inh inactive, IL-1B inflam inh inactive, TGFb inhibitor inconclusive and DT40 TDP1 CPT 21µM.
For CCCc1ccc2oc(C(=O)NCCN3CCCC(O)C3)c(C)c2c1 (stereo not drawn) the results were HepG2 tox inactive, TDP1 cell noCPT inconclusive, S-ASM inh inactive, IL-1B inflam inh -66, TGFb inhibitor inactive and DT40 TDP1 CPT inconclusive.
Screening CCc1ccc2oc(C(=O)NCc3ccccc3)cc(=O)c2c1 returned HepG2 tox inactive, TDP1 cell noCPT inconclusive, TGFb inhibitor inactive and DT40 TDP1 CPT inactive.
For CCOc1ccccc1NC(=O)C1CCCN(S(=O)(=O)c2cccs2)C1 (stereo not drawn) the results were HepG2 tox inactive, TDP1 cell noCPT 23.1µM, TGFb inhibitor inconclusive and DT40 TDP1 CPT 23.1µM.
For Cc1nn(CC(=O)c2ccc3c(c2)OCCO3)c(=O)c(C#N)c1C the results were HepG2 tox inactive, TDP1 cell noCPT inactive, S-ASM inh inactive, IL-1B inflam inh inactive, TGFb inhibitor inactive and DT40 TDP1 CPT inactive.
For N#Cc1ccc(-c2nc3c4ccccc4ccn3c2Cc2ccsc2)cc1 the results were TDP1 cell noCPT 13µM, IL-1B inflam inh inactive and DT40 TDP1 CPT 13µM.
`COc1cc(OC)nc(Nc2nc(C(N)Cc3ccccc3)cs2)n1` (stereo not drawn) gave HepG2 tox inactive, TDP1 cell noCPT 18µM, IL-1B inflam inh inactive, TGFb inhibitor inconclusive and DT40 TDP1 CPT inconclusive.
For O=C(CCCN1C(=O)/C(=C/c2ccccc2Cl)SC1=S)NNC(=O)c1ccccc1Cl the results were HepG2 tox inactive, TDP1 cell noCPT 21µM, S-ASM inh inactive, IL-1B inflam inh inactive, TGFb inhibitor inactive and DT40 TDP1 CPT inconclusive.
For COc1cc(/C=C/c2nc(C#N)c(N3CCC(C)CC3)o2)cc(OC)c1OC the results were HepG2 tox inactive, TDP1 cell noCPT 7.3µM, TGFb inhibitor inactive and DT40 TDP1 CPT 10µM.
For O=C(Cn1cnc([N+](=O)[O-])n1)N/N=C/c1ccc(O)cc1O the results were HepG2 tox inactive, TDP1 cell noCPT 12µM, S-ASM inh inactive, IL-1B inflam inh inactive, TGFb inhibitor inactive and DT40 TDP1 CPT inconclusive.
`O=C(Nc1cccc(S(=O)(=O)N2CCCCC2)c1)c1ccc2ccccc2n1` gave HepG2 tox inactive, TDP1 cell noCPT 21µM, S-ASM inh inactive, IL-1B inflam inh inactive, TGFb inhibitor inactive and DT40 TDP1 CPT 29µM.
Screening CN(C)c1ccc(-c2noc(C3CCN(C(=O)Nc4ccc(Cl)cc4)CC3)n2)cc1 returned HepG2 tox inactive, TDP1 cell noCPT inconclusive, S-ASM inh inactive, IL-1B inflam inh inactive, TGFb inhibitor inactive and DT40 TDP1 CPT inconclusive.
Screening O=S(=O)(c1ccc(F)c(F)c1)N1CCCc2ccccc21 returned HepG2 tox inactive, TDP1 cell noCPT inconclusive, S-ASM inh inactive, IL-1B inflam inh inactive, TGFb inhibitor inactive and DT40 TDP1 CPT inactive.
